Data: PubChem BioAssay (EPA / NIEHS)
Results filed as inconclusive are left out. Some compounds were tested as several samples or in several runs, with calls that do not always agree. Activity calls are given as the source filed them. Rule for the calls: active = hit-call score of the fitted dose curve at least 0.9, where 1 is the maximum; inconclusive = response in the unintended direction; inactive = score below 0.9.

How the values were obtained:
[1] = target: Estrogen receptor (Homo sapiens) + Estrogen receptor beta (Homo sapiens) (UniProt P03372+Q92731); experiment: OT_ER_ERaERb_0480: Odyssey Thera (OT) 8-hour HEK293T Protein-Complementation Assay for Estrogen Receptor-alpha/-beta Heterodimer (AID 2283352)
In short: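 Fluorescence increase from reconstituted reporter fragments, quantified by laser scanning cytometer, reflects ER-alpha/ER-beta heterodimer formation in human HEK293T cells. Exposure 8 h; positive-direction fitting against DMSO vehicle.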

[2] = target: Estrogen receptor beta (Homo sapiens) (UniProt Q92731); experiment: OT_ER_ERbERb_0480: Odyssey Thera (OT) 8-hour HEK293T Protein-Complementation Assay for Estrogen Receptor-beta/-beta Homodimer (AID 2283357);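 note: active means signal gain over DMSO baseline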
In short: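 Readout: increase in mean fluorescence intensity (nucleus for agonists; nucleus plus cytoplasm for antagonists) relative to DMSO, from a reporter-fragment complementation of human ER-beta LBD homodimer in HEK293T cells dosed 8 hours.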

[3] = target: Glucocorticoid receptor (Homo sapiens) (UniProt P04150); experiment: NVS_NR_hGR: NovaScreen (NVS) Nuclear Receptor Binding Assay for human Glucocorticoid Receptor (GR) (AID 2283363);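 for AC50: activity is loss of specific radioligand binding signal relative to DMSO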
In short: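 Cell-free radioligand binding with extracted receptor protein, read by filter-based scintillation counting 16 hours after dosing. Loss of specific signal versus DMSO baseline was scored. Primary screen ran in duplicate at 25 uM; actives were followed up in concentration series.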

[4] = target: human Peroxisome Proliferator-activated Receptor alpha (PPARa), PPARA (gene 5465) (UniProt Q07869); experiment: NVS_NR_hPPARa: NovaScreen (NVS) Nuclear Receptor Binding Assay for human Peroxisome Proliferator-activated Receptor alpha (PPARa) (AID 2283359);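 note: activity means loss of TR-FRET signal versus DMSO baseline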
In short: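 Cell-free binding assay with extracted human protein, read by TR-FRET 1 h after chemical dosing. Loss of signal relative to DMSO baseline indicates binding. Primary screen used duplicate single concentration (25 uM); actives followed up in concentration series.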

[5] = target: human Thyroid Receptor Alpha (TRa), THRA (gene 7067) (UniProt P10827); experiment: NVS_NR_hTRa_Antagonist: NovaScreen (NVS) Nuclear Receptor Binding Assay for human Thyroid Receptor Alpha Antagonism (TRa) (AID 2283362);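 note: activity is loss of signal relative to DMSO baseline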
In short: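 Actives from a duplicate 25 uM single-point screen were retested in concentration series. The cell-free antagonist-format binding assay was read by AlphaLISA chemiluminescence at 1 h, scored as signal loss relative to DMSO.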

[6] = target: Nuclear receptor subfamily 1 group I member 2 (Homo sapiens) (UniProt O75469); experiment: NVS_NR_hPXR: NovaScreen (NVS) Nuclear Receptor Binding Assay for human Pregnane X Receptor (PXR) (AID 2283365);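 note: a drop in FRET signal versus DMSO baseline means the compound binds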
In short: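 Human PXR binding measured by TR-FRET in a cell-free format, 2 h exposure. Single-concentration duplicates at 25 uM preceded concentration-response retests of actives; endpoint fitted positively relative to DMSO, loss of signal indicating binding.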

[7] = target: Peroxisome proliferator-activated receptor gamma (Homo sapiens) (UniProt P37231); experiment: NVS_NR_hPPARg: NovaScreen (NVS) Nuclear Receptor Binding Assay for human Peroxisome Proliferator-activated Receptor gamma (PPARg) (AID 2283370)
In short: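 Fluorescence polarization readout of ligand binding to extracted human PPARg, measured at 2 h. Duplicate single-point screen at 25 uM, then concentration-series retesting; activity defined as signal loss versus DMSO.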

[8] = target: Retinoic acid receptor alpha (Homo sapiens) (UniProt P10276); experiment: NVS_NR_hRAR_Antagonist: NovaScreen (NVS) Nuclear Receptor Binding Assay for human Retinoic Acid Alpha Receptor Antagonism (RAR) (AID 2283358)
In short: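 Cell-free TR-FRET binding assay on extracted receptor protein, run in antagonist mode; signal read 2 hours after chemical dosing. Loss of signal was fitted relative to DMSO baseline. Screened at 25 uM in duplicate, actives followed up in concentration series.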

[9] = target: Retinoic acid receptor alpha (Homo sapiens) (UniProt P10276); experiment: NVS_NR_hRARa_Agonist: NovaScreen (NVS) Nuclear Receptor Binding Assay for human Retinoic Acid Alpha Receptor Agonism (RAR) (AID 2283361)
In short: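 Cell-free TR-FRET binding read-out with extracted human RARα protein, read 2 h after compound addition. Gain of signal scored against DMSO baseline. Primary screen at a single 25 uM in duplicate; actives then retested in concentration series.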

[10] = target: human Dopamine Transporter (DAT), SLC6A3 (gene 6531) (UniProt Q01959); experiment: NVS_TR_hDAT: NovaScreen (NVS) Transporter Assay for human Dopamine Transporter (DAT) (AID 2283374);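 note: activity means loss of bound radioligand signal relative to DMSO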
In short: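 Cell-free radioligand binding to extracted human DAT protein, read 1 h after dosing by filter-based scintillation counting. Loss of specific binding scored against DMSO baseline; primary screen in duplicate at 25 uM, actives then run in concentration series.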

[11] = target: human Norepinephrine Transporter (NET), SLC6A2 (gene 6530) (UniProt P23975); experiment: NVS_TR_hNET: NovaScreen (NVS) Transporter Assay for human Norepinephrine Transporter (NET) (AID 2283377);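 note: cell-free membrane protein extracted from CHO cells expressing human NET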
In short: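 Radioligand binding to human NET in cell-free CHO-derived protein preparations, read by filter-based scintillation counting 1 hour after dosing. Loss of signal versus DMSO baseline indicated displacement; primary screening in duplicate at 25 uM, actives then titrated.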

Chain of Peroxisome proliferator-activated receptor gamma (Homo sapiens) (P37231 whole entry, looked up): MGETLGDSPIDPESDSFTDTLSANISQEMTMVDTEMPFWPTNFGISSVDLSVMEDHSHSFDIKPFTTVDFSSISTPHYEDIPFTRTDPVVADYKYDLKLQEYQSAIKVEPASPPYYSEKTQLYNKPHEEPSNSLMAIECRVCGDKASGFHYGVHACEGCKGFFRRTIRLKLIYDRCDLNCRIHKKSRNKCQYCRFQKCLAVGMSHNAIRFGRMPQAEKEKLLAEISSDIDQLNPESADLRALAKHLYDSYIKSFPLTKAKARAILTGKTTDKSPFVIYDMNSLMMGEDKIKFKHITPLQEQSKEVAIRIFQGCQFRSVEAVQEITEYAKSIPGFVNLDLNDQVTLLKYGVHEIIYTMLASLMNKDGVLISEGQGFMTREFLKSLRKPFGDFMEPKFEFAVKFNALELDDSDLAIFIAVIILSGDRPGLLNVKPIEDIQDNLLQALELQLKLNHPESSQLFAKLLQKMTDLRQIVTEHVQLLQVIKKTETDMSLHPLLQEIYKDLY
Chain of Estrogen receptor beta (Homo sapiens) (Q92731 whole entry, looked up, the tested form may be a part): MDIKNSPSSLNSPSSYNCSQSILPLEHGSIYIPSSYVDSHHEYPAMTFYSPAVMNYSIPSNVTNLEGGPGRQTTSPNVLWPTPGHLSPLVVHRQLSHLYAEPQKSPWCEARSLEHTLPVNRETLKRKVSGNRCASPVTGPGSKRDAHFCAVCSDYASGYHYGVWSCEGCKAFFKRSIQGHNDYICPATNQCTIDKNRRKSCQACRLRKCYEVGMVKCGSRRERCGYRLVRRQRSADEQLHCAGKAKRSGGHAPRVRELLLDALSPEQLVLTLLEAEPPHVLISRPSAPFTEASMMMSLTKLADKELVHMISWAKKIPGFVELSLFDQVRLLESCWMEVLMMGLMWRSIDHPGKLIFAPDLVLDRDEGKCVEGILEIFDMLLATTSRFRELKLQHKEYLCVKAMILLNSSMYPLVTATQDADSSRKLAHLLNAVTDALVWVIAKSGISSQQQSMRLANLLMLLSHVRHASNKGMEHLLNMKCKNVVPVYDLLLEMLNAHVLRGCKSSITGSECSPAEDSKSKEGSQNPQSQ
Chain of Estrogen receptor (Homo sapiens) + Estrogen receptor beta (Homo sapiens) (P03372 whole entry, looked up, the tested form may be a part): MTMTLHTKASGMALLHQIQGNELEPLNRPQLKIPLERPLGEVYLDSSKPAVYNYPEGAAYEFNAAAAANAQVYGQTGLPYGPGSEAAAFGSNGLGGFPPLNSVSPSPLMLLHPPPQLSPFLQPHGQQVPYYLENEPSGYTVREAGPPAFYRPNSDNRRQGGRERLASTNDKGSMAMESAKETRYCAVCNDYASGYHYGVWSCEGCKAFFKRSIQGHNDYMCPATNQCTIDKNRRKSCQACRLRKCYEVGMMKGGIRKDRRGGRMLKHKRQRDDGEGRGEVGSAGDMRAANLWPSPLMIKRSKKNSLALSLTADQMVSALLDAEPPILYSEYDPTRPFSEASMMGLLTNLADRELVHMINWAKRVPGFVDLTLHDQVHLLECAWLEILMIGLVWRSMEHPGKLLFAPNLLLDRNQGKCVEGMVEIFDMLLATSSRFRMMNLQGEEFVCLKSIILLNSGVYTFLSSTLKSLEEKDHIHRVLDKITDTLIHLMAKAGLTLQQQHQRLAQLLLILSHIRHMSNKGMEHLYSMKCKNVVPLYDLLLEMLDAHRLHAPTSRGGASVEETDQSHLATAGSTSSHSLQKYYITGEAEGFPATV
Chain of Estrogen receptor (Homo sapiens) + Estrogen receptor beta (Homo sapiens) (Q92731 whole entry, looked up, the tested form may be a part): as the sequence (Q92731 whole entry, looked up, the tested form may be a part) above
Chain of human Peroxisome Proliferator-activated Receptor alpha (PPARa), PPARA (gene 5465) (Q07869 whole entry, looked up): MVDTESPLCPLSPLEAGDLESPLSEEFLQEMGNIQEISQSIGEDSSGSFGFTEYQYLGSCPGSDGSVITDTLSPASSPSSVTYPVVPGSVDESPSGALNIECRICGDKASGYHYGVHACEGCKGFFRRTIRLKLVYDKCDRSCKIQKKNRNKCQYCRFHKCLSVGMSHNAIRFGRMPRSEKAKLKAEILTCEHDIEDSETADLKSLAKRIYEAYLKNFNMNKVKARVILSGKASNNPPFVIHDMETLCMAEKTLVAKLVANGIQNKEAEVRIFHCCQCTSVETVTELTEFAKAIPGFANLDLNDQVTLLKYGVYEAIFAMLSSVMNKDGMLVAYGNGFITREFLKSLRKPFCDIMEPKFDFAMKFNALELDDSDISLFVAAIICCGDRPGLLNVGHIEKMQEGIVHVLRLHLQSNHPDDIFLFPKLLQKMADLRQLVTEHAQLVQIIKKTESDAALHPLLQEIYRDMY
Chain of Nuclear receptor subfamily 1 group I member 2 (Homo sapiens) (O75469 whole entry, looked up): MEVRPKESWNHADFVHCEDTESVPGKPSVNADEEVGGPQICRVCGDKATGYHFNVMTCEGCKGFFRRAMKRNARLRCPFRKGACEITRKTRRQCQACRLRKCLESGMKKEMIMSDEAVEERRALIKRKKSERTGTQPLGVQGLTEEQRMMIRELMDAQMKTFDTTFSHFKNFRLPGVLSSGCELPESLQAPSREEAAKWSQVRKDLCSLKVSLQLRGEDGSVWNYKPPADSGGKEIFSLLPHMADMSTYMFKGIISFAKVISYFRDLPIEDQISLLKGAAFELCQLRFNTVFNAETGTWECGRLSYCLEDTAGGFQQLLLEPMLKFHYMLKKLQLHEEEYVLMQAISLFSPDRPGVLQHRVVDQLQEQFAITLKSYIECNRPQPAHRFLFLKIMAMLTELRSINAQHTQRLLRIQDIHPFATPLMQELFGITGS
Chain of human Thyroid Receptor Alpha (TRa), THRA (gene 7067) (P10827 whole entry, looked up): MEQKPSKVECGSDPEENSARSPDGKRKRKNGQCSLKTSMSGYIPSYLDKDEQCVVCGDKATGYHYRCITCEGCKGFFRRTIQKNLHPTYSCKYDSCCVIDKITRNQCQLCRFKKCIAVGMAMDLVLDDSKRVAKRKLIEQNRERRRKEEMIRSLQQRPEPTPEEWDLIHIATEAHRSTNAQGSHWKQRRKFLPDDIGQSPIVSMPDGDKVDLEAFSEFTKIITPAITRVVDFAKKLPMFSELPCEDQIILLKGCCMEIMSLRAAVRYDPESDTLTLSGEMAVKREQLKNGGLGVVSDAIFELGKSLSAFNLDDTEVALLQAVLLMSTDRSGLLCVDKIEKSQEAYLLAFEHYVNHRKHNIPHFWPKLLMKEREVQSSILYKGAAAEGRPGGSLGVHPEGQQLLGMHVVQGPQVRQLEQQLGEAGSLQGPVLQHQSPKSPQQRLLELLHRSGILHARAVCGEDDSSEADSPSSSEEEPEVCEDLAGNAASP
Chain of Glucocorticoid receptor (Homo sapiens) (P04150 whole entry, looked up): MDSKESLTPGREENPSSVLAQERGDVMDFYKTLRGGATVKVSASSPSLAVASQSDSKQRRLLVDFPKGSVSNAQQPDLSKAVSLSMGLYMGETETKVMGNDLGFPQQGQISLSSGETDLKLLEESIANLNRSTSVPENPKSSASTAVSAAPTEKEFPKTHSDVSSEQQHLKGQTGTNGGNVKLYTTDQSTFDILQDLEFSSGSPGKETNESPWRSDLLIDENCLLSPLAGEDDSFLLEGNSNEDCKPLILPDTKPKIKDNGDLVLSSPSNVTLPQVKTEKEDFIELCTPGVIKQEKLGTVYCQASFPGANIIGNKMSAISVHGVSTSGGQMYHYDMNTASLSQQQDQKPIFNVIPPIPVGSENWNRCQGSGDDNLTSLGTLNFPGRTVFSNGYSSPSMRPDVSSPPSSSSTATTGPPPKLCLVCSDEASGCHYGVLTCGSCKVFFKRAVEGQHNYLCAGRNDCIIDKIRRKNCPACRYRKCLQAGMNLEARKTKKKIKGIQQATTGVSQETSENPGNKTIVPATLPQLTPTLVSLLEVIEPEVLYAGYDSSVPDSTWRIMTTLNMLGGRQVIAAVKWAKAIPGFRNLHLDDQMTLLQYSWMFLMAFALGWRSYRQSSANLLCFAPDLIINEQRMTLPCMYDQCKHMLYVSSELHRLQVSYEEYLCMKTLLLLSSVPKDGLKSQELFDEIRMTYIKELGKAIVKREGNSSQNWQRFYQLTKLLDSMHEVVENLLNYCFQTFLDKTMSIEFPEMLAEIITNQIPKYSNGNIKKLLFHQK
Chain of Retinoic acid receptor alpha (Homo sapiens) (P10276 whole entry, looked up): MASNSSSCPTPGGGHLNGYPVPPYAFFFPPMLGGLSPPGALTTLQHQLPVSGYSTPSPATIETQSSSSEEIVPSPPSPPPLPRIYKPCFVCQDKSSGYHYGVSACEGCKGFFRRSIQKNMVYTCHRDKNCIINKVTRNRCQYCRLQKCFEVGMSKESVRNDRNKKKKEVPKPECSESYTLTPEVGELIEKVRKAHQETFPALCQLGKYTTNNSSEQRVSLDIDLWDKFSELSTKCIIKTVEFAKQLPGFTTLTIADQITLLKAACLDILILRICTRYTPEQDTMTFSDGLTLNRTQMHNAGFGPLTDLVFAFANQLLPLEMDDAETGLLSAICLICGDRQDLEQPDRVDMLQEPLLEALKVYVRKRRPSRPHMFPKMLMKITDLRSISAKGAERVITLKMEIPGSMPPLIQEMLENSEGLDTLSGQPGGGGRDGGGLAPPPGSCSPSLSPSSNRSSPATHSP

**Q.** Which results are given for `O=C1CCCC1`?
**A.** outcome [1]: inactive; outcome [2]: inactive; outcome [3]: inactive

**Q.** For `Cc1cc(C)c(C(=O)O)c(C)c1`, which outcome [1] is on record?
**A.** inactive

**Q.** What about the outcome [2] of the same compound?
**A.** inactive

**Q.** `CC/C=C\C/C=C\C/C=C\CCCCCCCC(=O)O` was tested. Which outcome [1] did it give?
**A.** inactive

**Q.** And the outcome [2]?
**A.** inactive

**Q.** What about the outcome [4] of the same compound?
**A.** inactive

**Q.** And the outcome [5]?
**A.** inactive

**Q.** What about the AC50 [6] of the same compound?
**A.** 3.05 µM (active)

**Q.** And the AC50 [7]?
**A.** 0.00769 µM (active)

**Q.** Which results are given for `Cc1ccc(C(C)c2ccc(C)c(C)c2)cc1C`?
**A.** AC50 [1]: 58 µM (active); AC50 [2]: 68.1 µM (active)

**Q.** Which outcome [1] does the source give for `CC1=NN(c2cc(S(=O)(=O)O)ccc2Cl)C(=O)C1N=Nc1ccccc1` (stereo not given) here?
**A.** inactive

**Q.** And the outcome [2]?
**A.** inactive

**Q.** What about the outcome [7] of the same compound?
**A.** inactive

**Q.** What does the source list for `O=S1(=O)OC(c2ccc(O)cc2)(c2ccc(O)cc2)c2ccccc21`?
**A.** outcome [1]: inactive; outcome [2]: inactive; AC50 [5]: 11 µM (active); outcome [6]: inactive; outcome [7]: inactive

**Q.** How did the outcome [1] turn out when `CC(=O)[C@H]1[C@H](C#N)C[C@H]2[C@@H]3CC=C4C[C@@H](O)CC[C@]4(C)[C@H]3CC[C@@]21C` was run?
**A.** inactive

**Q.** And the outcome [2]?
**A.** inactive

**Q.** How did the AC50 [1] turn out when `COC(=O)c1c(C)cc(O)c(C)c1O` was run?
**A.** 50.4 µM (active)

**Q.** And the AC50 [2]?
**A.** 55.5 µM (active)

**Q.** What about the outcome [6] of the same compound?
**A.** inactive

**Q.** How did the outcome [1] turn out when `C=CC(=O)NC(C)(C)CS(=O)(=O)O` was run?
**A.** inactive

**Q.** And the outcome [2]?
**A.** inactive

**Q.** Which results are given for `O=C(C=Cc1ccccc1)OCc1ccccc1`?
**A.** outcome [1]: inactive; outcome [2]: inactive

**Q.** `CCCCCCCCCCCCCOP(=O)(O)O` was tested. Which outcome [1] did it give?
**A.** inactive

**Q.** What about the outcome [2] of the same compound?
**A.** inactive

**Q.** What about the outcome [8] of the same compound?
**A.** inactive

**Q.** And the outcome [4]?
**A.** inactive

**Q.** What about the AC50 [3] of the same compound?
**A.** 10.4 µM (active)

**Q.** And the outcome [6]?
**A.** inactive

**Q.** What about the outcome [7] of the same compound?
**A.** inactive

**Q.** `OC1CCCC1` was tested. Which outcome [1] did it give?
**A.** inactive

**Q.** Which outcome [1] does the source give for `CN(C)c1ccc(C(=N)c2ccc(N(C)C)cc2)cc1` here?
**A.** inactive

**Q.** What about the outcome [2] of the same compound?
**A.** inactive

**Q.** What about the AC50 [9] of the same compound?
**A.** 14.1 µM (active)

**Q.** For `CO[Si](OC)(OC)c1ccccc1`, which outcome [1] is on record?
**A.** inactive

**Q.** Which outcome [1] does the source give for `CCCCC/C=C\C/C=C\CCCCCCCC(=O)OC` here?
**A.** inactive

**Q.** And the outcome [2]?
**A.** inactive

**Q.** What about the outcome [4] of the same compound?
**A.** inactive

**Q.** And the outcome [6]?
**A.** inactive

**Q.** And the AC50 [7]?
**A.** 8.81 µM (active)

**Q.** What about the outcome [7] of the same compound?
**A.** inactive

**Q.** What about the outcome [10] of the same compound?
**A.** inactive

**Q.** And the AC50 [11]?
**A.** 25 µM (active)
